Assay results published in PubChem BioAssay (NCI).
About 83,000 compounds went through this panel and 20% of them were active in at least one assay; those are over-represented in the sample as a whole.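 For each line, cells grew in 96-well plates with the test compound present at a single concentration for 48 hours.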 Unmarked numbers belong to inactive results. Calls of active or inactive are those of the source. The calls were made as follows: active = growth percent below 10; inactive = the rest.

Columns and labels:
Test in all cases: NCI-60 one-dose screen, 48 h (100 = growth as untreated, 0 = no growth, -100 = all killed)
Settings in all cases: 10 µM unless noted
[1] = tested on: NCI-H23 lung
[2] = tested on: NCI-H226 lung
[3] = tested on: NCI-H322M lung
[4] = tested on: HOP-62 NSCLC
[5] = tested on: NCI-H460 lung
[6] = tested on: HOP-92 NSCLC
[7] = tested on: NCI-H522 lung
[8] = tested on: A549/ATCC NSCLC
[9] = tested on: 786-0 renal
[10] = tested on: COLO 205 colon

| Compound | growth [1] | growth [2] | growth [3] | growth [4] | growth [5] | growth [6] | growth [7] | growth [8] | growth [9] | growth [10] |
| --- | --- | --- | --- | --- | --- | --- | --- | --- | --- | --- |
| CCOC(=O)C(=CNc1cnc(Nc2ccc(N3CCOCC3)cc2)nc1Oc1ccc(OC)cc1)C(=O)OCC | 68.4% | 70.3% | 39.7% | 23.5% | 2.03% (active) | 30.3% | 76.3% | 22.2% | 30.8% | 65.9% |
| COc1ccc(-c2ccc(-c3ccc(C(=N)N)nc3)s2)cc1Cl | 41.2% | 77.7% | 15.7% | -30.8% (active) | -80.3% (active) | 84.4% | -47.3% (active) | -32.3% (active) | -89.7% (active) | -56% (active) |
| CN(CCCNC(=O)CCOCCOCCOCCNC(=O)Cc1ccc2ccc3cccc4ccc1c2c34)CCCNc1cc(-c2ccc3ccccc3c2)nc2ccccc12 | -82.9% (active) | -47.1% (active) | -88.4% (active) | -90.4% (active) | -82.6% (active) | -88.2% (active) | -59% (active) | -33.9% (active) | -85.6% (active) | -87.7% (active) |
| N#Cc1nc(-c2ccccc2)oc1S(=O)(=O)N1CCN(c2ccc(F)cc2)CC1 | 80.8% | 85.7% | 91.6% | 112% | 102% | 76% | 2.64% (active) | 101% | 64.9% | 33.6% |
| O=C(Cc1ccc(/C=C/C(=O)c2ncc[nH]2)cc1)Nc1cc(C(F)(F)F)cc(C(F)(F)F)c1 | 93.9% | 103% | 96.4% | 106% | 93.7% | 116% | 96.6% | 81.1% | 52.2% | 102% |
| O=C(Nc1ccc(Cl)cc1)Oc1c(Cl)c(Cl)c(Cl)c(Cl)c1Cl | 86.1% | 89.6% | 95.2% | 85.6% | 101% | 41% | 83.2% | 93.3% | 94.7% | 105% |
| COc1cccc(C(=O)NNc2nc(Cl)nc(Cl)n2)c1 | 99.1% | 105% | 98.5% | 104% | 107% | 98.3% | 100% | 105% | 101% | 107% |
| O=C(Nc1ccc(Br)cc1)C1=NCCCCN1 | 85.1% | 93.1% | 98.1% | 74.7% | 89.5% | 102% | 82.9% | 90.5% | 96.2% | 110% |
| CC1=C(CCC(C)NCc2ccc(OCCCN3CCCCC3)cc2)C(C)(C)CCC1 (stereo not given) | -42.9% (active) | -32.7% (active) | -40.5% (active) | -67.6% (active) | -77% (active) | -83% (active) | -79.4% (active) | -64.2% (active) | -85.6% (active) | -70.9% (active) |
| Fc1ccc2[nH]cc(-c3nc(-c4c[nH]c5ccncc45)cs3)c2c1 | 49.3% | 68.6% | -5.67% (active) | -73.6% (active) | -71.5% (active) | 28.6% | -61.1% (active) | -41.7% (active) | -92.9% (active) | -72.9% (active) |
| CCOC(=O)c1ccccc1-c1c2ccc(=[N+](C)C)cc-2oc2cc(N(C)C)ccc12 | 93% | 19.5% | 12.6% | 6.81% (active) | 3.9% (active) | -19.3% (active) | 14.2% | 12% | 20.5% | -46.6% (active) |
| N#Cc1ccc(O)c(C2=NCC(Cc3ccccc3)O2)c1 (stereo not given) | 54.5% | 65.9% | 59.9% | 24.1% | 23.5% | 65% | -17.5% (active) | 35.8% | 38.7% | 60.7% |
| NC(=O)c1c(NC(=O)c2cccs2)sc2c1CCC(=O)C2 | 20.4% | 82.9% | 77.2% | 84.6% | 87.5% | 36.7% | -0.894% (active) | 84.8% | 76% | 34.2% |
